Measurements from PMC7819943, “Rice protein-binding microarrays: a tool to detect cis-acting elements near promoter regions in rice”.
Over roughly 68,000 sequences, “fluorescence intensity (a.u.)” has its median near 9,100; the highest 2% begin near 16,000. This is one part of a sample in which the highest values are shown more often than they occur.

Target: OsWRKY34 (Oryza sativa, UniProt Q0JBA9 1-250)
Experiment: protein-binding microarray (RPBM); PBS, 2% BSA, 51.3 ng/ul salmon testes DNA, 50 uM zinc acetate, 200 nM TF, 25 C, 1 h; high values mean tight binding
Conditions: protein: recombinant; tags: N-terminal polyhistidine and DsRed monomer fusion (pET32a); label: CyDye5-dUTP incorporated in the synthesized complementary strand; 3' TTTTT single-stranded linker to array surface; dsDNA, one strand shown
Procedure, shortened: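 An Axon 4000B scanner gave the binding signal as per-feature fluorescence intensity in arbitrary units. This followed washing of a custom Agilent array that had been incubated for 1 h at 25 °C with 200 nM protein in PBS, 2% BSA, salmon testes DNA and 50 µM zinc acetate. The proteins were transcription factors fused at the N-terminus to polyhistidine and DsRed, expressed in E. coli BL21-CodonPlus and purified on Ni–NTA.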

Chain of OsWRKY34 (Q0JBA9 entry or part of it): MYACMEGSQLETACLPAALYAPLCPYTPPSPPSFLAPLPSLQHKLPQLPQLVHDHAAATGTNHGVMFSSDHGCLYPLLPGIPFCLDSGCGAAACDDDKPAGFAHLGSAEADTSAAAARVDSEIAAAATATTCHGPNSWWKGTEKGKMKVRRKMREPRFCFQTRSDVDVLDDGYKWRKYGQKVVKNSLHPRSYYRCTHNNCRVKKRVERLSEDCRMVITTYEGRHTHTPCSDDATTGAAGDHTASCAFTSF

Sequence	binding signal
TAGGGGTGGGCATTCGGTCTAACTGAAAATTTCGGTCTCGCGGAGTCACCTAGTGCAG	13500 fluorescence intensity (a.u.)
CGAGAAGGGGATGGGGAGGAGGAGAGGGAGCGGGAGAGGGCGGAGTCACCTAGTGCAG	10100 fluorescence intensity (a.u.)
TGCCGTTGATTTTTTTTTAAACATGTTTGACCGTTCGTCTCGGAGTCACCTAGTGCAG	14900 fluorescence intensity (a.u.)
AGATTGTGGTGGGTGTTGATTGTGGTGATCTTGTCCCCTCCGGAGTCACCTAGTGCAG	13000 fluorescence intensity (a.u.)
TTCTAAATAATATTTGACGCCGTTGACTTTTTTAAATATACGGAGTCACCTAGTGCAG	14600 fluorescence intensity (a.u.)
TCGAGCTGGGTGGGGTTTTTATATGGGAGGAGAGGCCGCGCGGAGTCACCTAGTGCAG	16800 fluorescence intensity (a.u.)
CACCAAGCATGTCCATGACCTTGCACTCTTGGCTCACTCGCGGAGTCACCTAGTGCAG	8030 fluorescence intensity (a.u.)
CATATGTTGTTTTCTATTTCCCACTAATTTTCGTCATTTTCGGAGTCACCTAGTGCAG	10400 fluorescence intensity (a.u.)
TTGACCTTTTTAAAACATTTTTGACCGTTCGTCTTATTCACGGAGTCACCTAGTGCAG	10600 fluorescence intensity (a.u.)
CTAGGACATCATTTTGTTTGTCGTGTGTGCGCAACTGTTTCGGAGTCACCTAGTGCAG	8160 fluorescence intensity (a.u.)
TCTTCGTCGACACCACCCCAGCCGGTGTCCCCACGCGCTCCGGAGTCACCTAGTGCAG	10100 fluorescence intensity (a.u.)
AGTTTTTGGTAGTTTAGTTTGATACACCACTTCGTTTGATCGGAGTCACCTAGTGCAG	18600 fluorescence intensity (a.u.)
GGTCTATGTCTCTCTGATTATTTCTTTTACTAATTGTTTGCGGAGTCACCTAGTGCAG	9060 fluorescence intensity (a.u.)
AGCACATATTTGACCGTTCGTCTTATTCAAAAACTTTTATCGGAGTCACCTAGTGCAG	8540 fluorescence intensity (a.u.)
CTGAACATGTTGTTCAGTTGGCCTCGTTTTCTCACCTTTGCGGAGTCACCTAGTGCAG	9320 fluorescence intensity (a.u.)
TCATCAATGTCGACTTCTGTTTTGAAGTCGCTTTTTCATCCGGAGTCACCTAGTGCAG	9100 fluorescence intensity (a.u.)
CATTTAATCTCCTCGTTACCGCTCAATTAACGCACCGATTCGGAGTCACCTAGTGCAG	8880 fluorescence intensity (a.u.)
GTTGACTTTTTAGCACGTGTTTGACCGTTCGTCTTATTAACGGAGTCACCTAGTGCAG	9780 fluorescence intensity (a.u.)
GGATTGGGGAGTGATTCGGTTTGTTCTTGATTTTGATTTTCGGAGTCACCTAGTGCAG	15700 fluorescence intensity (a.u.)
ACGACGAGGTCGCTTTTTTCTTGTTGGGCTGGGCTGGGATCGGAGTCACCTAGTGCAG	21800 fluorescence intensity (a.u.)
TTAAACTGTATACCGTCGCTCGCGTCGCGCGCCGTTGACGCGGAGTCACCTAGTGCAG	9730 fluorescence intensity (a.u.)
CTTCTGCTCTCTAGCTAGCCTTCTTCCTATTGGAAGCTTCCGGAGTCACCTAGTGCAG	9230 fluorescence intensity (a.u.)
CGCCGTTGACTTTTCATATAATATTTAACAATTCGCTTTACGGAGTCACCTAGTGCAG	36800 fluorescence intensity (a.u.)
ATAACCAACATATTTAGCCTACAATTAAATATTTACTATACGGAGTCACCTAGTGCAG	8390 fluorescence intensity (a.u.)
TGTGAGGTGGGGTCGGGGTGGAAGTGGGTGAGGAGGGGTGCGGAGTCACCTAGTGCAG	21700 fluorescence intensity (a.u.)
TCGCCATCGATCGATCGTCTCAACCTCAACCACATTATTGCGGAGTCACCTAGTGCAG	8550 fluorescence intensity (a.u.)
CTATATATAAACGAGCACATCTCGTCGTCCCTCGCCATTCCGGAGTCACCTAGTGCAG	10400 fluorescence intensity (a.u.)

Sequence	binding signal
CTATCGTCATCCTCGCGATCGCCGCATTCATCCATCCACTCGGAGTCACCTAGTGCAG	12800 fluorescence intensity (a.u.)
GTCATATGGCACCATGCTTGCTCTCCACTCTTCAATCAGTCGGAGTCACCTAGTGCAG	9490 fluorescence intensity (a.u.)
GGCCGGCGGGTGGCCGGGTGGGGAGGAGGTCGGCAGGGCGCGGAGTCACCTAGTGCAG	9780 fluorescence intensity (a.u.)
GCAGCAGGGAGGTGGGGCGCAGGAGGAAGAAGAAGAGGGACGGAGTCACCTAGTGCAG	13300 fluorescence intensity (a.u.)
AACAGTGGTATCGTTGTGTAGGGGTGGGCTGGCAAAAAGACGGAGTCACCTAGTGCAG	20000 fluorescence intensity (a.u.)
TCCCCTTCGCCCTTCGTCGTCGTCGTCGTCGTCGTTCGTCCGGAGTCACCTAGTGCAG	8050 fluorescence intensity (a.u.)
ATTTTTATAGTATTACATCTACGTGTAAAGTTTCATCTTTCGGAGTCACCTAGTGCAG	8260 fluorescence intensity (a.u.)
GTCCAAGTTTGCCTTTCTCACTGGGGAGCGGGTGGGCTGTCGGAGTCACCTAGTGCAG	21000 fluorescence intensity (a.u.)
GTGGGGCTCGGGTTCCGGCCGGTGTAGGGGAGGGGAGATGCGGAGTCACCTAGTGCAG	15700 fluorescence intensity (a.u.)
TCTCGGCTCGCAATGCTTTTTGGAGTTTTGTTTCTCTCCCCGGAGTCACCTAGTGCAG	10200 fluorescence intensity (a.u.)
GGCGTTATATCTGGTTTTGTGGCTGAGGGAGGTAATTTAGCGGAGTCACCTAGTGCAG	11700 fluorescence intensity (a.u.)
TGTTGGTGAATGGTAATTTTTTGGGTTGATATGTTGCTGACGGAGTCACCTAGTGCAG	9580 fluorescence intensity (a.u.)
CGTCGATCTCTATCTCTCTCTCTCGCTTGTTCTTCTTCACCGGAGTCACCTAGTGCAG	15200 fluorescence intensity (a.u.)
TTTCTTCCATACTGAAATGTGTATCTTAGCTACTGAAGCTCGGAGTCACCTAGTGCAG	8440 fluorescence intensity (a.u.)
AGTTTTGCACTGTTTATGTCTCACGTTTGACCGTTCGTTTCGGAGTCACCTAGTGCAG	11400 fluorescence intensity (a.u.)
AGTGTTAATCTTACTCCTTGTTGTATATTGCTAAGTTTTTCGGAGTCACCTAGTGCAG	12900 fluorescence intensity (a.u.)
CTCCCTTGCCGTCCCAGTTTCCCTGTATTCTGCATGCCGTCGGAGTCACCTAGTGCAG	9850 fluorescence intensity (a.u.)
TCTTCCTCATGCGATTTGGTTGGTTGGTTTGACGCTACACCGGAGTCACCTAGTGCAG	13600 fluorescence intensity (a.u.)
CCGCATCCTTCTTGGACTTCTGTTTTGTTGTTGGCCATGGCGGAGTCACCTAGTGCAG	11100 fluorescence intensity (a.u.)
CCATGTCCGGATTCTCTAGGATTGCCTCCAATTTCTTCGCCGGAGTCACCTAGTGCAG	8890 fluorescence intensity (a.u.)
GTATTATTGTCCCTTACATTGCTAACTCAATGTTGTATTACGGAGTCACCTAGTGCAG	8130 fluorescence intensity (a.u.)
CGTACCTTCTCTGTTGAATCTCCTGTTCGCTTTTCTGTTACGGAGTCACCTAGTGCAG	9160 fluorescence intensity (a.u.)
AAGGGGATCGGAGATGCCGCTGGGCAAGTACTACTGCGACCGGAGTCACCTAGTGCAG	29900 fluorescence intensity (a.u.)
CCGCTGCCGCTTCCGCTTCCGCTTCTTCCGTTCTGGAGACCGGAGTCACCTAGTGCAG	10400 fluorescence intensity (a.u.)
GCGAGGTCGGGGAGGTGGGTGCACAGTGCCCTGCGAGATGCGGAGTCACCTAGTGCAG	8120 fluorescence intensity (a.u.)
TGTGGATGAGTGTGTGTGTGTGGAGATCAGTGGGAGACCACGGAGTCACCTAGTGCAG	8170 fluorescence intensity (a.u.)
GCTCCGACTCCCTGTTTCCTGGTCCTCTTTTACACCGGCTCGGAGTCACCTAGTGCAG	15100 fluorescence intensity (a.u.)
